In the library only some 0.96% were active in any assay of this set; here they are far more common.
F-actin modifier = modifiers of cytoskeleton assembly | actives 0.18% (n = 91,000) | inhibition, % at 2 µM | AID 836 | HUVEC TNFa F-actin phalloidin imaging, high content;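 active = inhibition above the batch mean plus 3 SD and confirmed as a hit by visual image inspection, cut at about 30% in these data, passing the limit was not always enough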
SDO1 yeast rescue = compounds rescuing growth of sdo1-depleted yeast, bone marrow failure model; actives 0.21% (n = 140,000); z-score at 10 µM; AID 817; S. cerevisiae sdo1-depleted JHY4D growth rescue, OD600 30 h; active compounds read high; pdr5 snq2 efflux-pump mutant strain;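 active = z-score above 3 at both the 24 hr and the 30 hr optical density reads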
sEH act = increases human soluble epoxide hydrolase activity. actives 0.04% (n = 91,000). activation, % at 2 µM. AID 717. purified human sEH enzymatic activity, activator screen; in the data active = activation above about 37%
Target sequence (P34913 whole entry, looked up): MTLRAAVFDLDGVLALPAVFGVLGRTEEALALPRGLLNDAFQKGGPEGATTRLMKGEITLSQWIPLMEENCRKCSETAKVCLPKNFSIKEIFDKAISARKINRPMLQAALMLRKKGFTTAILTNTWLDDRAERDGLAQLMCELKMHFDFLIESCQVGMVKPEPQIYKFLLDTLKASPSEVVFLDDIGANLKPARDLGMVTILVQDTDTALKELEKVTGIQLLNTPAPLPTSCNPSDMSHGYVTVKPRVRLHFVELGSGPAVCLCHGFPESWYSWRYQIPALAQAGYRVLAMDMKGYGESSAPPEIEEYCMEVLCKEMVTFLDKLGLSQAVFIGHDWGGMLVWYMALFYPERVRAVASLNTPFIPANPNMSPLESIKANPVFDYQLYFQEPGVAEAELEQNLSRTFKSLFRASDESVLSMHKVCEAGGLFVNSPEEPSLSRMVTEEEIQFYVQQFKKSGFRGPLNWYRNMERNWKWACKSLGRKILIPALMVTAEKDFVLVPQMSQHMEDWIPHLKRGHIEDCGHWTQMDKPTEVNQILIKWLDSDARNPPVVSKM
E-sel TNF inh = TNF alpha driven E-selectin expression inhibition; HUVEC TNFa-induced E-selectin immunofluorescence, high content; inhibition, % at 2 µM; actives 0.71% (n = 120,000); AID 1246;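 active = inhibition above the batch mean plus 3 SD, and confirmed as a hit on visual image review, cut at about 43% in these data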
Phagocyt inh = inhibitors of macrophage phagocytosis; J774A.1 macrophage IgG-bead phagocytosis, imaging; inhibition, % at 5 µM; actives 0.07% (n = 110,000); AID 1029;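 active = inhibition above the mean of the plate negative controls plus 5 SD, cut at about 13% in these data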;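 also: phagocytic index as fraction of beads internalized from green versus red external bead signal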
sEH inhibitor = blocks human soluble epoxide hydrolase activity; actives 0.34% (n = 91,000); P34913; AID 707; recombinant human sEH enzymatic activity assay; inhibition, % at 2 µM; in the data active = inhibition above about 80%
A number is an active result; . = inactive; / = no result given; [ ] = dose if it differs, or a comment.

SMILES	F-actin modifier	SDO1 yeast rescue	sEH act	E-sel TNF inh	Phagocyt inh	sEH inhibitor
COc1ccc2nc(SCc3nc(N)nc(Nc4ccccc4)n3)[nH]c2c1	.	.	.	95	.	.
CCn1c(COc2ccccc2C)nnc1SCC(=O)CC(=O)Nc1ccccc1	.	.	.	.	.	.
Cc1cc(OC(F)F)ccc1NC(=O)Nc1ccc([N+](=O)[O-])cc1	/	.	/	.	.	/
CCOc1ccc(-c2nc3scc(-c4cccs4)c3c(=O)[nH]2)cc1	/	/	/	.	/	/
CCN(CC)S(=O)(=O)c1cccc(-c2nnc(SCc3nnc(-c4cccs4)o3)n2N)c1	.	.	/	/	.	/
CCCCCCCCOC(=O)CCc1c(C)[nH]c(=S)[nH]c1=O	.	.	.	.	/	.
O=C(Nc1ccc2c(c1)OCCO2)NC12CC3CC(CC(C3)C1)C2	.	.	.	.	.	97
Cc1ccc(OCc2nnc(N)s2)cc1	/	/	/	.	/	/
COC(=O)c1ccccc1OCCCN(C)C	/	.	/	/	.	/
CCOc1c(C)cc2[nH]c(CCC(=O)O)nc2c1C	/	.	/	96	/	/
CCOC(=O)c1[nH]c(C)c(CCC(=O)O)c1C	.	.	.	.	.	.
Cc1cc(/C=C2/C(=N)N3C(=NC2=O)SN=C3S(C)(=O)=O)c(C)n1-c1ccccc1F	/	/	/	.	/	/
COc1ccc(N2C(=O)CCC2(C#N)c2ccc(Br)cc2)cc1 (stereo unspecified)	.	.	.	100	.	.
CCOc1ccc(-n2nc(C(=O)N3CCN(CC)CC3)c3ccccc3c2=O)cc1	.	.	.	66	/	.
Cn1c(=O)[nH]c(=O)c2c1nc(N1CCCCCC1)n2CC(N)=O	.	.	.	.	/	.
Cc1ccc(OCC(O)CNS(=O)(=O)c2ccccc2C(=O)N2CCCCC2)cc1 (stereo unspecified)	44	.	.	.	.	.
C/C(Cn1nc([N+](=O)[O-])cc1C)=N\NC(=O)COc1ccc(Cl)cc1Cl	/	.	/	/	.	/
CCOc1ccc(CN2CCNC(=O)C2CC(=O)OC)cc1 (stereo unspecified)	.	.	.	.	.	.
CCn1cc(C(=O)NCc2ccco2)c(=O)c2cc(S(=O)(=O)N3CCc4ccccc4C3)ccc21	.	.	.	100	.	.
COc1ccc2c(c1)C1CC(C)(NC(=O)C1S(=O)(=O)c1ccc(F)cc1)O2 (stereo unspecified)	/	.	/	77	.	/
Cc1ccccc1CSCCNC(=O)CCSc1ccccc1	.	.	.	.	.	81
CCC1CCc2c(sc(NC(=O)C3c4ccccc4Oc4ccccc43)c2C(N)=O)C1 (stereo unspecified)	/	.	/	/	.	/
CCOC(=O)C1CCCN(C(=O)Cc2ccc(OC)c(OC)c2)C1 (stereo unspecified)	.	.	.	.	.	.
Cc1cccc(OCc2nnc(N)s2)c1C	.	.	.	71	.	.
C/C=C/Cn1c(N2CCCCCC2)nc2c1c(=O)[nH]c(=O)n2C	.	.	.	74	/	.
SMILES	F-actin modifier	SDO1 yeast rescue	sEH act	E-sel TNF inh	Phagocyt inh	sEH inhibitor
CCCNc1cc(=O)n(C)c(=O)n1C	.	.	.	.	.	.
Cn1c(NCCN2CCCCC2)cc(=O)n(C)c1=O	/	.	/	81	.	/
Nc1ccc2nc(-c3ccc(N)c(Cl)c3)[nH]c2c1	46	.	.	.	/	.
Cc1cc(S(=O)(=O)NCCN2CCOCC2)c(C)s1	65	.	.	.	.	.
O=C(NNS(=O)(=O)c1ccc(F)cc1)c1sccc1-n1cccc1	/	/	/	.	/	/
CCC(C)c1ccc(NC(=O)C2CCN(c3ccc(C(F)(F)F)cn3)CC2)cc1 (stereo unspecified)	/	.	/	/	.	/
Cn1cnnc1SCC(=O)NN(c1ccccc1)c1ccccc1	/	.	/	/	27[artifact]	/
Cc1ccc(S(=O)(=O)c2cc(C#N)c(=O)[nH]c2N)cc1	62	.	.	.	/	.
CCC(=O)N1CCc2cc(Br)cc(S(=O)(=O)NCc3ccco3)c21	/	.	/	79	.	/
CC12CCC(C(=O)Nc3cc(Cl)ccc3Cl)(C(Br)C1=O)C2(C)C (stereo unspecified)	/	.	/	/	.	/
Cc1ccn2cc(CCNS(=O)(=O)c3ccc(F)c(C(F)(F)F)c3)nc2c1	.	.	.	89	.	.
CCn1c2ccc(/C(C)=N\O)cc2c2cc(/C(C)=N\O)ccc21	.	.	.	100	.	.
Cc1ccc(NC(=O)CN2C(=O)C3CCCCN3C(=O)c3ccccc32)cc1 (stereo unspecified)	.	.	.	.	.	.
CCn1c(=O)cc(SCC(=O)N2CCN(C3CCCCC3)CC2)c2ccccc21	.	.	.	67	.	.
COc1ccccc1N1C(=O)CCC1(C#N)c1ccc(Br)cc1 (stereo unspecified)	.	.	.	.	.	.
COc1ccc(NC(=O)c2cc(C)on2)cc1OC	.	.	.	.	.	.
O=C(CO/N=C/c1ccccc1OC(F)F)NCc1cccs1	/	.	/	90	.	/
O=S(=O)(Nc1ccc2nc(-c3ccc(Br)o3)[nH]c2c1)c1ccccc1	.	.	.	.	/	.
COc1ccc(OCC2CNC(=O)O2)cc1 (stereo unspecified)	/	.	/	96	.	/
CCCCCCOC(=O)/C=C/c1c(C)[nH]c(=O)[nH]c1=O	.	.	.	74	.	.
Cc1ccc(S(=O)(=O)Nc2ccc(NC(=O)Nc3ccc(F)cc3F)cc2)cc1	/	.	/	82	.	/
O=C(/C=C\Nc1cccc(F)c1)c1cccs1	.	.	.	70	.	.
Cc1cccc(C)c1OCC(O)CNS(=O)(=O)c1ccccc1C(=O)N1CCOCC1 (stereo unspecified)	.	.	.	.	/	.
O=C(CSc1nc2ccccc2[nH]1)N1CCN(S(=O)(=O)c2ccc(Cl)cc2)CC1	.	.	.	68	.	.
COc1ccc(C(=O)CSc2nnc(CN3CCCCC3)n2-c2ccc(Cl)cc2)cc1OC	/	.	/	/	.	/
SMILES	F-actin modifier	SDO1 yeast rescue	sEH act	E-sel TNF inh	Phagocyt inh	sEH inhibitor
Cc1ccc(S(=O)(=O)NNC(=O)c2sccc2-n2cccc2)cc1	.	.	.	62	/	.
OC(CNCCC(c1ccccc1)c1ccccc1)COc1ccccc1 (stereo unspecified)	/	/	/	.	/	/
O=C(O)CC(NC(=O)c1sc2ccccc2c1Cl)c1ccc(F)cc1 (stereo unspecified)	/	.	/	/	/	/
O=C1NCC(COc2cccc3ccccc23)O1 (stereo unspecified)	/	/	/	.	/	/
CC1CC1c1ccc(/C=C(\C#N)C(=O)Nc2ccc(Cl)cc2)o1 (stereo unspecified)	/	.	/	64	.	/
O=C(OCn1ncc(Cl)c(Cl)c1=O)c1ccccc1Cl	.	.	.	100	/	.
Cn1cc(Cl)c(C(=O)NNC(=S)NCc2ccco2)n1	/	/	/	73	/	/
Cc1ccc(NC(=O)c2ccccc2-c2ccc(C(F)(F)F)cc2)cc1S(=O)(=O)N1CCOCC1	/	.	/	.	.	/
COc1ccc(OC)c2sc(NC(=O)CCS(=O)(=O)c3ccccc3)nc12	.	/	.	93	/	.
O=C(Cn1ncc(Cl)c(Cl)c1=O)c1ccc(Cl)cc1	.	.	.	.	/	.

High-throughput results deposited in PubChem by several laboratories.
